DAPI nuclei signal change (viability), lower = more cytotoxic and inhibition data for 40 compounds are collected here from PubChem BioAssay AID651582 (Sanford-Burnham Center for Chemical Genomics, 2012).

Out of some 230,000 compounds screened, about 1,500 (0.65%) were called active.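 Rule for the calls: active = pattern-corrected inhibition of lipid staining of at least 50% with the nuclear-stain viability signal not falling by more than 50%; inactive = the rest, inconclusive results apart.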 Many of the other results were omitted from the sample, so actives are more common in it than they were.

This assay is described as follows: inhibitors of triacylglycerol accumulation, primary screen, cell-based, uHTS, fluorescence, H9c2 (AID 651582).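 For inhibition: 0% = DMSO wells and 100% = triacsin C control wells.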 The note with it: H9c2 cells, Nile Red lipid (TAG) fluorescence, at 12.5 µM, cells loaded with 200 µM oleic acid; DAPI nuclei signal change (viability), lower = more cytotoxic: measured here: DAPI nuclei count viability; inhibition: stronger effect = higher value.
The inhibition is the change of the read-out against control, counted positive when it falls. As to `COc1ccc(-c2c(C#N)cnc(C)c2C)c(O)c1OC`, the DAPI nuclei signal change (viability), lower = more cytotoxic came out at -5.41% and the inhibition was 12.5% (inactive).
As to `CCCC(=O)Nc1nc2ccc(NC(=O)c3c(F)c(F)c(OC)c(F)c3F)cc2s1`, the DAPI nuclei signal change (viability), lower = more cytotoxic was -22.6% and the inhibition is 70% (active).
Take `CCCCc1ccc(S(=O)(=O)NC(=O)C2(C)CCN2C(=O)c2c(C)noc2C)cc1` (stereo not given): the DAPI nuclei signal change (viability), lower = more cytotoxic was found to be 2.79% and the inhibition is 0.354% (inactive).
Regarding `CCc1nc2ccc(C(=O)Nc3cccc(OC)c3)cn2c1N(CCC(C)C)CCN(C)C`, the DAPI nuclei signal change (viability), lower = more cytotoxic was found to be 0.0295% and the inhibition is 33.9% (inactive).
As for `CCCC[C@H]1COCCS(=O)(=O)N1Cc1cccc(Cl)c1`, the DAPI nuclei signal change (viability), lower = more cytotoxic was -5.51% and the inhibition was 5.89% (inactive).
In the case of `CCCn1c(N)c(C(=O)CSc2nnc(Cc3cccs3)n2C2CC2)c(=O)[nH]c1=O`, the DAPI nuclei signal change (viability), lower = more cytotoxic was -3.34% and the inhibition was 5.02% (inactive).
For `CCCCN(C=O)c1c(CC)nc2c(OCc3ccccc3C(=O)OC)cccn12`, the DAPI nuclei signal change (viability), lower = more cytotoxic was -7.9% and the inhibition is 4.1% (inactive).
Regarding `Cc1ccc(Sc2cc(N3CCOCC3)nc(-c3ccccc3)n2)cc1`, the DAPI nuclei signal change (viability), lower = more cytotoxic is -0.706% and the inhibition was 55.1% (active).
In the case of `C=CC(=O)Nc1ccc(Nc2ccnc(Nc3ccc(N4CCN(C)CC4)cc3)n2)cc1`, the DAPI nuclei signal change (viability), lower = more cytotoxic is -47% and the inhibition is 88.2% (active).
For the compound `COc1cc(NC(=O)c2[nH]cnc2C(N)=O)cc(C(=O)Nc2cccc(C(F)(F)F)c2)c1`, the DAPI nuclei signal change (viability), lower = more cytotoxic was -14.2% and the inhibition was 53.7% (active).
As to `CC(C)(c1ccccc1)c1ccc(OCCN)cc1`, the DAPI nuclei signal change (viability), lower = more cytotoxic was determined as 10.8% and the inhibition is 22% (inactive).
Consider `COC(C[C@H](O)CC(=O)[C@@H](C)OCc1ccccc1)OC`, for which the DAPI nuclei signal change (viability), lower = more cytotoxic was 5.4% and the inhibition was -8.13% (inactive).
`O=C(COC(=O)c1cccc(Cl)c1Cl)NC1CCCCCC1`: the DAPI nuclei signal change (viability), lower = more cytotoxic is 6.13% and the inhibition was -15.2% (inactive).
Turning to `O=C(CCN1CCN(C/C=C/c2ccccc2)CC1)Nc1cccc(F)c1`, the DAPI nuclei signal change (viability), lower = more cytotoxic is 11.8% and the inhibition is 13.2% (inactive).
Taken in the same sequence, the figures for `COc1ccc(-c2cc(NC=O)c3ncc(-c4cccc(C(=O)N(C)C)c4)n3c2)c(OC)c1` were -42.3% and 46% (inactive).
Regarding `COc1ccc2sc(-c3ccc(N(C)C)cc3)c(C#CCO)c2c1`, the DAPI nuclei signal change (viability), lower = more cytotoxic was 426% and the inhibition was 66.7% (active).
For `COc1cc(OC)cc(C(=O)NNC(=O)CCOc2ccccc2OC)c1`, the DAPI nuclei signal change (viability), lower = more cytotoxic came out at -6.59% and the inhibition was 7.42% (inactive).
As to `CCCNC(=O)c1cc(C2CCCCN2S(=O)(=O)c2cn(C)cn2)on1` (stereo not given), the DAPI nuclei signal change (viability), lower = more cytotoxic turned out to be 4.91% and the inhibition was 3.78% (inactive).
Taken in the same sequence, the figures for `CCOC(=O)c1cc(-c2sc(NC(=O)c3ccccc3)nc2C)n(Cc2ccccc2)n1` were -2.4% and 44.7% (inactive).
Take `Cn1nccc1NC(=O)Nc1ccc(OC(F)(F)F)cc1`: the DAPI nuclei signal change (viability), lower = more cytotoxic came to 0.761% and the inhibition is -19.5% (inactive).
Consider `COc1ccccc1C1C2=C(COC2=O)Nc2cc3c(cc21)OCO3` (stereo not given), for which the DAPI nuclei signal change (viability), lower = more cytotoxic is -19.2% and the inhibition is 58.6% (active).
Take `CN1CCN(c2ccc(NC(=O)COc3ccc(Cl)cc3Cl)cc2)CC1`: the DAPI nuclei signal change (viability), lower = more cytotoxic was 3.32% and the inhibition was -1.69% (inactive).
Take `COc1cc(NC(=O)c2cc(-c3ccc(F)cc3OC(C)C)n[nH]2)cc(OC)c1OC`: the DAPI nuclei signal change (viability), lower = more cytotoxic was -6.58% and the inhibition was 5.57% (inactive).
In the case of `Cc1cccc(-c2cnc(C(O)c3ccc4ccccc4c3)[nH]2)c1` (stereo not given), the DAPI nuclei signal change (viability), lower = more cytotoxic was 0.713% and the inhibition was -12.6% (inactive).
As to `OC(c1ccc(Cl)cc1)c1ncc(-c2ccc(Cl)cc2)[nH]1` (stereo not given), the DAPI nuclei signal change (viability), lower = more cytotoxic is 11% and the inhibition was -53.7% (inactive).
As for `Cc1ccc(C)c(S(=O)(=O)N(C)c2ccc(OC(=O)C3CCN(C(=O)c4ccc(F)cc4)CC3)cc2)c1`, the DAPI nuclei signal change (viability), lower = more cytotoxic is 0.336% and the inhibition is -28% (inactive).
As for `CC(=O)Nc1ccc(-c2ccnc3c2CC(C(=O)NC(C)C)O3)cc1` (stereo not given), the DAPI nuclei signal change (viability), lower = more cytotoxic was -1.71% and the inhibition is -1.68% (inactive).
Taken in the same sequence, the figures for `O=C(Nc1ccc(OC(F)(F)F)cc1)c1ccc2c(c1)no[n+]2[O-]` were -44.5% and 57.3% (active).
Turning to `COc1ccc(C(=O)N(C)Cc2ccc(OC)c(OC)c2OC)cc1S(=O)(=O)N1CCOCC1`, the DAPI nuclei signal change (viability), lower = more cytotoxic is -5.3% and the inhibition is 8.22% (inactive).
Taken in the same sequence, the figures for `O=C(O)c1ccccc1-c1cccc2nncn12` were 3.23% and -1.16% (inactive).
`COc1ccc2sc(-c3ccc(N(C)C)cc3)c(-c3ccc4cc[nH]c4c3)c2c1`: the DAPI nuclei signal change (viability), lower = more cytotoxic is 224% and the inhibition is 24.3% (inactive).
Take `O=C(CN1C(=O)NC2(CCOc3ccccc32)C1=O)Nc1cccc([N+](=O)[O-])c1` (stereo not given): the DAPI nuclei signal change (viability), lower = more cytotoxic was -0.437% and the inhibition is 29.8% (inactive).
Turning to `O=C(CSc1nc(Nc2ccccc2)nc(N2CCOCC2)n1)Nc1cc(Cl)ccc1O`, the DAPI nuclei signal change (viability), lower = more cytotoxic turned out to be -18.9% and the inhibition was 34.4% (inactive).
On to `O=C(Nc1ccc2oc(-c3ccc4ccccc4c3)nc2c1)c1cccs1`, for which the DAPI nuclei signal change (viability), lower = more cytotoxic was 21.1% and the inhibition was 33% (inactive).
Regarding `CCNC(=O)C1(C)CCCN(C(=O)c2c(C)noc2C)C1` (stereo not given), the DAPI nuclei signal change (viability), lower = more cytotoxic was 4.88% and the inhibition was -5.1% (inactive).
Taken in the same sequence, the figures for `COc1ccc(NC(=O)c2cc(-c3ccc(C)cc3)on2)cc1` were 4.01% and -3.75% (inactive).
Taken in the same sequence, the figures for `CCCC(=O)N1CCC1(C)C(=O)NS(=O)(=O)c1ccc(Cl)cc1` (stereo not given) were 2.06% and 6.55% (inactive).
As for `COc1ccc(/C=C2\CCc3ccccc3C2=O)c(OC)c1OC`, the DAPI nuclei signal change (viability), lower = more cytotoxic is -2.46% and the inhibition was -5.18% (inactive).
Taken in the same sequence, the figures for `C=C(C)C(=O)O[C@H]1C/C(C)=C\C(=O)/C=C(\C)[C@H](O)[C@@H]2OC(=O)C(=C)[C@@H]21` were -49.2% and 51.2% (active).
As to `O=C1c2ccccc2C(=O)c2c1cccc2N1CCN(C/C=C/c2ccccc2)CC1`, the DAPI nuclei signal change (viability), lower = more cytotoxic is 3.54% and the inhibition is 59.1% (active).
